Assay results reported in PubChem BioAssay (EPA / NIEHS).
Records with an inconclusive call do not appear. Active and inactive are the calls of the source. How the source made its calls: active means hit-call score of the fitted dose curve at least 0.9, where 1 is the maximum; inconclusive means response in the unintended direction; inactive means score below 0.9.

Assay: ATG_GAL4_TRANS: Attagene TRANS-FACTORIAL HepG2 Assay for GAL4 (Internal Marker) (AID 2282976)
Conditions: HepG2 Attagene TRANS GAL4 internal marker reporter
Method in brief: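 First, HepG2 cells were transfected with reporter units under GAL4-UAS control. Next, they were treated with chemical for 24 h. Finally, RNA was reverse-transcribed, PCR-amplified, FAM-labelled and resolved by capillary electrophoresis, with induction scored against DMSO.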
In the case of `CCOC(=O)C(=O)OCC`, the outcome is reported as “inactive”.
With `Cc1ccncc1` the outcome was “inactive”.
With `CCc1cccc(O)c1` the outcome was “inactive”.
In the case of `O=S(=O)(O)CCCN1CCOCC1`, the outcome is reported as “inactive”.
For `CCn1cc(C(=O)O)c(=O)c2ccc(C)nc21`, the outcome was “inactive”.
For `CCOc1ccc(NC(C)=O)cc1`, the outcome was “inactive”.
In the case of `C=CC(=O)OCC(CO)(COC(=O)C=C)COC(=O)C=C`, the outcome is reported as “inactive”.
With `C=C(C)C(N)=O` the outcome was “inactive”.
For `CCCCOC(=O)C(C)OC(=O)CCC` (stereo unspecified), the outcome was “inactive”.
For `CCOC(=O)CC(C)C`, the outcome was “inactive”.
In the case of `CCCCCCOC(C)=O`, the outcome is reported as “inactive”.
For `COc1ccc2[nH]cc(CCNC(C)=O)c2c1`, the outcome was “inactive”.
In the case of `CC/C=C\CCOC(=O)C(C)C`, the outcome is reported as “inactive”.
For `CCCCCCCCCCCCCCCCCC(=O)OCCCCCCCCCCCCCC(C)C`, the outcome was “inactive”.
With `CCCCCCCCCC(=O)OCC` the outcome was “inactive”.
In the case of `c1ccc2scnc2c1`, the outcome is reported as “inactive”.
For `COC(=O)c1ccc(C(=O)OC)cc1`, the outcome was “inactive”.
In the case of `O=S1(=O)CC=CC1`, the outcome is reported as “inactive”.
For `CCCCCCCCCCO[C@@H]1O[C@H](CO)[C@@H](O)[C@H](O)[C@H]1O`, the outcome was “inactive”.
For `CCCCCC1CCC(=O)O1` (stereo unspecified), the outcome was “inactive”.
With `C=C(C)C(=O)OCCOCCOC(=O)C(=C)C` the outcome was “inactive”.
